# High-throughput results deposited in PubChem by National Center for Advancing Translational Sciences (NCATS).
# POLB inh – qHTS Assay for Inhibitors of DNA Polymerase Beta | Potency, µM (top dose mostly 114 µM), without a hit: at the top dose activity change, negative = inhibition, most hits filed as inhibitors | P06746 | Pol beta primer extension/strand displacement, fluorescence kinetic | 340,000 tested, 1.3% active | AID 485314, 2010; note: potency is the fitted concentration of half-maximal effect; % is set by controls: 0 for no effect and ±100 for the full control effect
#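 Homogeneous kinetic assay of primer extension and strand displacement by 10 nM Pol beta, preincubated 15 min at room temperature with compound before 50 nM substrate (final) was added. Read at 0 and 10 min; four-parameter Hill fit.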
# Pol eta inh-1 – qHTS for Inhibitors of Polymerase Eta | 390,000 tested, 1.2% active | recombinant Pol eta, fluorescent DNA replication assay | Potency, µM (top dose mostly 114 µM), for the others: at the highest dose activity change, negative = inhibition, actives largely listed as inhibitors | DNA polymerase eta (Homo sapiens), Q9Y253; note: potency is the fitted concentration of half-maximal effect; % is set by controls: 0 for no effect and ±100 for the full control effect
#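 Fluorescent replication assay: 50 nM final substrate added after a 15 min room-temperature compound preincubation with 10 nM enzyme. Signal taken at 0 min and again at 10 min.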
# Pol kappa inh-1 – qHTS for Inhibitors of Polymerase Kappa; Potency, µM (titrated, usually from 107 µM), for inactives: at the highest dose activity, negative = inhibition, usual class: inhibitors; 400,000 tested, 0.53% active; DNA polymerase kappa (Homo sapiens), Q9UBT6; purified Pol kappa, fluorescent DNA synthesis assay, 10 min; note: potency is the fitted concentration of half-maximal effect; % is set by controls: 0 for no effect and ±100 for the full control effect
#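 Pol kappa 10 nM + cpd, 15 min RT; start w/ substrate 50 nM final; fluorescence kinetic read, 0 and 10 min. Neg ctrl: buffer, no enzyme.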
# POLI inh – qHTS for Inhibitors of Polymerase Iota; DNA polymerase iota (Homo sapiens), Q9UNA4; Pol iota fluorescent replication assay, 10 min; Potency, µM (titrated, usually from 115 µM), for inactives: at the top dose activity, negative = inhibition, actives largely listed as inhibitors; 390,000 tested, 1% active; AID 588590, 2011; note: potency is the fitted concentration of half-maximal effect
# Target sequence (Q9UNA4 whole entry, looked up): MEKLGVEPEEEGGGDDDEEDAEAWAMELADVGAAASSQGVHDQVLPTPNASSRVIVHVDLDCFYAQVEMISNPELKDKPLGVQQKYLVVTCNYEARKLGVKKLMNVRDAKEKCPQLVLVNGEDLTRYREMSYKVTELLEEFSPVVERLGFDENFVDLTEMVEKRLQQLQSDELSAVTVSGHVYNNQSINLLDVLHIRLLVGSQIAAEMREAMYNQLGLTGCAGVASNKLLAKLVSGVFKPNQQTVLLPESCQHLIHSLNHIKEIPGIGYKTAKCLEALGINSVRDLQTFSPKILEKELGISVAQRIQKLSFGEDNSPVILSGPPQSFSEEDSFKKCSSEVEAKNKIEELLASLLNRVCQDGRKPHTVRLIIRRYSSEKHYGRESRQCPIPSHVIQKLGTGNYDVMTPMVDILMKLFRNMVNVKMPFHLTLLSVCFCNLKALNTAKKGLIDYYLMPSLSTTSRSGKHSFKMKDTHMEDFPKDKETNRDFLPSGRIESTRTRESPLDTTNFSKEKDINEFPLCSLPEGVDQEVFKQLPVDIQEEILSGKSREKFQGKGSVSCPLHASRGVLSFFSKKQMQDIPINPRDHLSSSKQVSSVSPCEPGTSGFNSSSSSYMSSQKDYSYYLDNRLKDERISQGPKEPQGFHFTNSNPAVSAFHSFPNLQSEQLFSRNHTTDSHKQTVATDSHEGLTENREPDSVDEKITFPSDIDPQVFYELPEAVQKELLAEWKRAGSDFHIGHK
#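 Pol iota at 10 nM preincubated 15 min with compounds at room temperature; reaction started with fluorescent substrate, 50 nM final. Fluorescence read kinetically at 0 and 10 min; buffer-only wells as negative control.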
# WRN inhibitor – qHTS for Inhibitors of WRN Helicase; AID 651768, 2012; 360,000 tested, 0.46% active; Potency, µM (titrated, usually from 114 µM), for the others: at the top dose activity change, negative = inhibition, actives largely listed as inhibitors; Bifunctional 3'-5' exonuclease/ATP-dependent helicase WRN (Homo sapiens), Q14191; WRN helicase unwinding, fluorescent forked duplex, kinetic; note: potency is the fitted concentration of half-maximal effect; % is set by controls: 0 for no effect and ±100 for the full control effect; nearly all actives have a fitted effect of over 55% in size
#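 Primary qHTS, 1536-well format. 20 nM WRN + compound, 15 min RT; start with 100 nM forked fluorophore/quencher duplex, 2 mM ATP (final); kinetic read ex 525/em 598 nm.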
# FEN1 inhibitor – qHTS Assay for the Inhibitors of Human Flap endonuclease 1 (FEN1); P39748; AID 588795, 2011; Recombinant FEN1 flap cleavage, fluorescence, 15 min; Potency, µM (series often up to 114 µM), inactives show at the top dose activity change, negative = inhibition, hits mostly inhibitors; 390,000 tested, 0.35% active; note: potency is the fitted concentration of half-maximal effect; % is set by controls: 0 for no effect and ±100 for the full control effect; nearly all actives have a fitted effect of over 65% in size
#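 Quantitative HTS format: each compound was titrated, incubated with 10 nM nuclease for 15 min at room temperature, then challenged with flap substrate at 50 nM final. Signal change over 15 min gave concentration–effect curves.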
# GALK confirm – Confirmation Assay for Inhibitors of Human Galactokinase (GALK) | purified GALK, Kinase-Glo ATP depletion luminescence | Potency, µM (titrated, usually from 115 µM), for inactives: at the top dose activity, negative = inhibition, hits mostly inhibitors | 150 tested, 70% active | AID 2015, 2009 | shares compounds with Pol eta inh-1
# GALK redox cs – Confirmatory Assay for Inhibitors of Human Galactokinase (GALK): Phenol-HRP redox assay counterscreen | 150 tested, 40% active | Potency, µM (doses to about 115 µM), for inactives: at the highest dose activity change, negative = H2O2 signal, usual class: inhibitors | Phenol red-HRP H2O2 redox cycling, absorbance 600 nm | shares compounds with Pol eta inh-1
# HEK293 viability – Secondary Assay for Inhibitors of Human Galactokinase (GALK): HEK-293 Cell Viability Assay. HEK-293 viability, ATP luminescence (CellTiter-Glo), 24/48 h. shares compounds with Pol eta inh-1. Potency, µM (top dose mostly 46.1 µM), inactives show at the top dose activity change, negative = cytotoxicity, usual class: inhibitors. 170 tested, 10% active; note: potency is the fitted concentration of half-maximal effect; % is set by controls: 0 for no effect and ±100 for the full control effect
# Pol kappa inh-2 – qHTS for Inhibitors of Polymerase Kappa: Confirmatory Assay for Cherry-picked Compounds. shares compounds with Pol eta inh-1. purified Pol-kappa, fluorescent strand-displacement substrate. Potency, µM, usual class: inhibitors. 920 tested, 76% active; note: potency is the fitted concentration of half-maximal effect
# Pol eta inh-2 – qHTS for Inhibitors of Polymerase Eta: Confirmatory Assay for Cherry-picked Compounds; Potency, µM, actives largely listed as inhibitors; AID 720502, 2013; 2,600 tested, 64% active; shares compounds with Pol eta inh-1; Pol eta primer extension, TAMRA/BHQ fluorescence, 10 min; note: potency is the fitted concentration of half-maximal effect
# An asterisk follows results filed as active; ? = inconclusive; nt = no result given; [ ] = dose if it differs, or a comment. Sampled rows, rich in hits. Any-hit rate of the full collection: about 2.4%. Calls come from the whole dose curve; as a rule, active = well fitted curve in the direction sought with a large enough effect; inconclusive = small, poorly fitted or top-dose-only effect, or another doubt; inactive = no such curve, though single readings can be large; an effect the other way counts as inactive or inconclusive.
SMILES,POLB inh,Pol eta inh-1,Pol kappa inh-1,POLI inh,WRN inhibitor,FEN1 inhibitor,Pol eta inh-2,others
CCN1C(=O)c2cccc3c(S(=O)(=O)NCc4cccnc4)ccc1c23,28%,-12%,-2%,13%,-18%[57.1 µM],-4%,nt,
Cc1nc2cncnc2n(C2CC2)c1=O,nt,nt,-2%[60.1 µM],nt,nt,nt,nt,
COc1ccc(S(=O)(=O)CC(=O)c2cc3cc(Br)ccc3oc2=O)cc1,10µM*,28µM*,?,13µM*,?,?,?,
CCCCNC(=O)CCCN1C(=O)c2ccccc2Sc2ncccc21,-6%,-12%,0%,1%,nt,-5%,nt,
O=S(=O)(c1ccc(Br)cc1)N1CCN(c2nc(-c3ccccc3)nc3ccccc23)CC1,nt,nt,3%,17%,nt,-5%,nt,
COc1ccc(-n2cc(-c3ccccc3)c3c(N4CCN(CCO)CC4)ncnc32)cc1,-24%,-15%,-5%,1%,-9%,-6%,nt,GALK confirm=-9%;GALK redox cs=-1%;HEK293 viability=-17%
COc1ccc(/C=N/NC(=O)c2cccnc2)cc1COc1ccc([N+](=O)[O-])c(C)c1,-14%,2%,-10%,34%,-3%,-14%,nt,
C#CCOc1ccc(/C=C2/C(=O)N(c3cccc(C(=O)O)c3)N=C2C)cc1OC,13%,50µM*,-23%,2µM*,?,?,?,
CSCC[C@H](N)C(=O)N[C@@H](CCC(=O)O)C(=O)N[C@H](C(=O)NCC(=O)N[C@@H](Cc1c[nH]c2ccccc12)C(=O)N[C@@H](Cc1ccc(O)cc1)C(=O)N[C@@H](CCCNC(=N)N)C(=O)N[C@@H](CO)C(=O)N1CCC[C@H]1C(=O)N[C@@H](Cc1ccccc1)C(=O)N[C@@H](CO)C(=O)N[C@@H](CCCNC(=N)N)C(=O)N[C@H](C(=O)N[C@H](C(=O)N[C@@H](Cc1cnc[nH]1)C(=O)N[C@@H](CC(C)C)C(=O)N[C@@H](Cc1ccc(O)cc1)C(=O)N[C@@H](CCCNC(=N)N)C(=O)N[C@@H](CC(N)=O)C(=O)NCC(=O)N[C@@H](CCCCN)C(=O)O)C(C)C)C(C)C)C(C)C,nt,nt,15%[60.1 µM],nt,nt,nt,nt,
O=S(=O)(NCc1cccs1)c1ccc(Br)s1,18%,nt,nt,nt,nt,nt,nt,GALK confirm=-9%;GALK redox cs=0%;HEK293 viability=13%
O=C(COc1ccccc1)Nc1ccc(S(=O)(=O)NCc2ccco2)cc1,45µM*,18µM*,?,?,-32%[57.1 µM],2%,?,
CC(=O)c1ccc(NC(=O)c2ccc3c(c2)C(=O)N(c2ccccn2)C3=O)cc1,-18%,-15%,3%,15%,-5%,-1%,nt,
CC1=C(C(N)=O)C(c2cccs2)n2nc(-c3cccc(Cl)c3)nc2N1 (stereo unspecified),38%,3%,-22%,0%,-7%,-2%,nt,GALK confirm=?;GALK redox cs=5%;HEK293 viability=12%
C=CC[C@H](c1ccc(F)cc1)N(CC(C)C)S(=O)(=O)C=C,nt,nt,-23%,21%,nt,-19%,nt,
O=C1ON=C(c2ccccc2)/C1=C/c1ccc(O)c(O)c1,-17%,22µM*,12%,?,?,?,60*,GALK confirm=?;GALK redox cs=-16%;HEK293 viability=-3%
O=C(O)/C(=C\c1ccc(-c2ccc(F)cc2)o1)c1ccccc1,?,-10%,?,?,?,-10%,nt,
CCCc1cc(=O)[nH]c(SCC(=O)Nc2sccc2C#N)n1,nt,?,?,18µM*,?,?,?,
Cc1oc(/N=C/c2cccc3ccccc23)c(C#N)c1C,16%,25µM*,?,22µM*,?,-23%,48*,
N#C/C(=C\c1cccnc1)C(=O)Nc1ccccc1[N+](=O)[O-],-13%,32µM*,-32%,-28%,-8%[11.6 µM],?,76*,Pol kappa inh-2=?
O=C(CN1C(=O)/C(=C/c2ccco2)SC1=S)NC1CCS(=O)(=O)C1 (stereo unspecified),?,13µM*,?,?,-7%[11.6 µM],?,60*,
O=C(O)CN1C(=O)C=CC1=O,nt,?,nt,nt,-13%,nt,nt,
C(=Nc1cnc2ccccc2c1)c1ccnc2ccccc12,nt,nt,-3%,21%,nt,11%,nt,
COc1ccc2occ(CC(=O)Nc3ccc(S(=O)(=O)Nc4nccc(C)n4)cc3)c2c1,?,79µM*,?,?,nt,-15%,?,Pol kappa inh-2=47*
O=C(O)CC(NCc1ccco1)C(=O)OCCc1ccccc1 (stereo unspecified),3%,-6%,-13%,-4%,-8%,1%,nt,
COc1ccccc1N1CCN(C(=O)CN2C(=O)COc3ccc(S(=O)(=O)N4CCCC4)cc32)CC1,15%,-9%,-2%,24%,nt,46%,nt,
SMILES,POLB inh,Pol eta inh-1,Pol kappa inh-1,POLI inh,WRN inhibitor,FEN1 inhibitor,Pol eta inh-2,others
CC1(C)N=C(Nc2nc3ccccc3o2)NC2=C1C(=O)CCC2,nt,nt,nt,nt,nt,nt,nt,HEK293 viability=-27%
Cc1ccc(Cl)c2c1N[C@@H](c1ccc(C(=O)O)cc1)[C@H]1CC=C[C@@H]21,16µM*,?,32µM*,32µM*,nt,-34%,?,Pol kappa inh-2=75*
CC1=C(C(=O)O)N2C(=O)C(NC(=O)c3ccn(C)n3)C2SC1 (stereo unspecified),?,-17%,-14%,-2%,-6%,-1%,nt,
Cc1ccc(S(=O)(=O)/N=C2/NC(=O)/C(=C\c3cc(Br)cc(Br)c3O)S2)cc1,?,22µM*,-35%,?,20µM*,28µM*,nt,GALK confirm=24µM*;GALK redox cs=-2%;HEK293 viability=8%
CCOc1ccc(CCNC(=O)C2CC(C)=CCC2C(=O)O)cc1OCC (stereo unspecified),25µM*,28µM*,-26%,?,-5%[11.6 µM],-4%,54*,
Cn1c(=O)c(Nc2ccc(O)cc2)c2c3c(cccc31)C(=O)c1ccccc1-2,32µM*,14µM*,?,16µM*,?,?,?,
